The record followed here is PubChem BioAssay (NCI).

Structures are written as SMILES. “And” between values parts separate entries of the source, which are not always exact repeats. Equal entries are not always repeated. The panel holds about 83,000 compounds, 20% with a hit somewhere; the sample as a whole holds those more often.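 Values shown are percent growth following 48 h exposure of cells in 96-well plates to a single concentration of compound; below 10 was considered active.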 More than one record can exist for a structure, and the calls need not agree. The source made the active and inactive calls.

The test system of this assay is MDA-MB-468 breast. Nature of the assay: NCI-60 one-dose screen, 48 h (100 = growth as untreated, 0 = no growth, -100 = all killed). Particulars: 10 µM unless noted.
On to `Cc1cc2oc(=O)cc(CP(=O)(O)O)c2cc1O`, for which the growth is 89.8% (inactive). For the molecule `Cc1ccc2c(n1)C[C@H](C(C)(C)O)CC[C@H]2C`, the growth is 108% (inactive). With `O=C(CO)C(O)C(O)C(O)C(O)CO` (stereo not given), the growth was -18.1% (active) and 102% (inactive). The figure for `C[C@@H]1C[C@H]2C(=O)O[C@@H](C)C(NC(=O)[C@H](Cc3cc(F)cc(F)c3)NC(=O)Nc3ccc(Cl)cc3F)C(=O)N3CCC[C@H]3C(=O)N3CCCC[C@H]3C(=O)N[C@@H](CO)C(=O)N2C1` (stereo not given in full) is -10.4% (active); for `CCC(C)(C)C1CCC(O)CC1` (stereo not given) it is 104% (inactive).

Turning to `Cc1c(NC(=O)OC[C@@H]2COCCN2)cn2ncnc(Nc3ccc4c(cnn4Cc4cccc(F)c4)c3)c12`, the growth was -53.7% (active).

For `CCc1ccc(C2=NN(c3ccc(S(C)(=O)=O)cc3)C(=O)CC2)cc1`, the growth is 50.7% (inactive). Turning to `COc1cc(-c2cc(/C=C/C(=O)c3ccc(N)cc3)[nH]n2)cc(OC)c1OC`, the growth was -47.7% (active). For the molecule `CNC(=O)Nc1ccc(-c2nc(N3CCOCC3)nc3c2cnn3C2CCOCC2)cc1`, the growth is -34.4% (active). Turning to `CC(=O)O[C@@H]1[C@@H](OC(C)=O)[C@H](OC(C)=O)CO[C@H]1Nc1cccc2ccccc12`, the growth was 104% (inactive). With `C=CCn1c(C)nc2cc(Nc3nc(Nc4ccc5nc(C)n(CC=C)c5c4)c4ccccc4n3)ccc21`, the growth is -85% (active). For `CN(C)CCNc1ccc2ncc(C#Cc3cncc(C(=O)Nc4ccc(CN5CCN(C)CC5)c(C(F)(F)F)c4)c3)n2n1`, the growth was -67.9% (active). The figure for `NS(=O)(=O)c1ccc(CCN2C(=O)/C(=C\c3ccc(Cl)cc3)C=C2c2ccc3ccccc3c2)cc1` is 91% (inactive); for `O=C1c2c(c3c4ccccc4[nH]c3c3ccc4ccccc4c23)C(=O)N1CCN1CCOCC1` it is 58.6% (inactive). As to `COC(=O)c1nc(-c2ccccc2)oc1S(=O)(=O)NCC(c1ccc(Cl)cc1)N1CCOCC1` (stereo not given), the growth was 29.9% (inactive). With `O=C(NNC(=O)N1c2ccccc2C=Cc2ccccc21)c1ccc2ccccc2c1` the figure was 87.7% (inactive); with `CN1CCN(CCCN2c3ccccc3Sc3ccc(Cl)cc32)CC1`, -0.133% (active) and 70.8% (inactive).

In the case of `O=C(C[n+]1ccccc1Cl)c1ccc2c(c1)CCCC2`, the growth is 45.1% (inactive). With `CCOC(=O)c1c(C)oc(C)c(C(=O)OCC)c1=O`, the growth was 103% (inactive).

In the case of `COc1ccc(-c2nc3ccccn3c2-c2nnc(-c3cc(OC)c(OC)c(OC)c3)o2)cc1`, the growth is 44.3% (inactive). For the molecule `Cc1nc2ccc(-n3c(-c4ccc(Cl)cc4)nc4ccccc4c3=O)cc2n1Cc1ccccc1`, the growth was 77.6% (inactive). With `COc1cc([C@H]2OC[C@H]3[C@@H]2CO[C@@H]3c2ccc(O)c(OC)c2)ccc1O`, the growth is 100% (inactive). With `CC(=O)/C(=C/c1ccccc1)C(=O)CC(C)C` the figure was 93.7% (inactive); with `C=CCn1c(SCC(=O)Nc2ccc(/C(C)=N\O)cc2)nnc1-c1cc(-c2ccccc2)nc2ccccc12`, 73% (inactive).

For `COC12C=C/C(=C(/C(=O)OCc3ccncc3)C(=O)CCCCCCCCC3(OC)C=C/C(=C(/C(=O)OCc4ccncc4)C(=O)CCCCCCCC1)O3)O2`, the growth is -39% (active). As for `COc1ccc(OC)c(C2OC(c3ccc4ccccc4c3O)=NN2C(C)=O)c1` (stereo not given), the growth was 53.9% (inactive). With `Nc1nc(N)c2nc3c(nc2n1)CCCCCCCCCC3` the figure was 58.1% (inactive); with `O=C(c1cccc(Br)c1)N1CCN(c2ccnc3cc(Cl)ccc23)CC1`, 66% (inactive).

As to `CC/C(=C/c1c(O)cccc1OC)c1ccc2c(OC)cccc2[o+]1`, the growth was 95.1% (inactive). Turning to `CCOC(=O)c1cc(/C=C/c2ccc(Cl)cc2Cl)on1`, the growth is 37.6% (inactive).

For the molecule `CC(C)(CCN=C(N)Nc1ccccn1)c1ccc(C(F)(F)F)cc1`, the growth was 3.96% (active). `O=C(Nc1cccc(-n2cc(-c3ccncc3)c(-c3cc(O)cc(Cl)c3)n2)c1)Nc1ccc(Cl)c(C(F)(F)F)c1`: the growth was 5.22% (active). The figure for `COc1ccc2c(c1)C/C(=C\c1cc(-c3cc(OC)c(OC)c(OC)c3)n[nH]1)C2=O` is 68.8% (inactive); for `O=C(CN1CCN(c2cc(=O)[nH]c3ccc(F)cc23)CC1)N(c1ccccc1)c1ccccc1` it is 98.6% (inactive). Regarding `CN[C@@H](C)C(=O)N[C@H]1CCS[C@H]2CC(C)(C)[C@@H](C(=O)N[C@H]3c4ccccc4C[C@H]3OCC#CC#CCO[C@@H]3Cc4ccccc4[C@@H]3NC(=O)[C@H]3N4C(=O)[C@@H](NC(=O)[C@H](C)NC)CCS[C@H]4CC3(C)C)N2C1=O`, the growth was 19.3% (inactive).
